Here are results for five compounds from PubChem BioAssay.

Experiment [1] can be described thus: yeast TOR pathway RPL19A-GFP modulators, primary screen, cell-based, S. cerevisiae, multiplex flow cytometry (AID 1862; in the data active = percent of DMSO control GFP below about 86%;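 also: lower values mimic rapamycin by blocking the RPL19A rise seen in DMSO cells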). As to conditions: S. cerevisiae RPL19A-GFP strain, flow cytometry fluorescence, 3 h; at 10 µM; stronger effect = lower value. (In general: Flow cytometry measures light scatter and fluorescence of single cells or particles in a stream.)
Experiment [2] can be described thus: modulators of MEP2-GFP levels in yeast, primary screen, S. cerevisiae, multiplex flow cytometry (AID 1867;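 active = GFP response, as percent of the DMSO control, above the screen-wide mean plus 3 SD, about 139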;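 also: median GFP channel fluorescence of barcode-gated MEP2-GFP cells measured by flow cytometry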). As to conditions: S. cerevisiae MEP2-GFP strain, 3 h, at 10 µM, stronger effect = higher value, 100% means same as DMSO wells.
Experiment [3] is described as follows: modulators of CIT2-GFP expression in yeast, primary screen, S. cerevisiae, GFP fusion, multiplex flow cytometry (AID 1870;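 active = percent response above a set limit, the screen-wide mean plus 3 SD, cut at about 130% in these data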;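 also: barcoded CIT2-GFP strain pooled with four other GFP strains with rapamycin as positive control; median GFP fluorescence per well over plate mean of DMSO wells so 100% = DMSO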). The conditions noted are these: 3 h, at 10 µM, stronger effect = higher value.
The nature of experiment [4]: modulators of LAP4-GFP expression in yeast, primary screen, S. cerevisiae, multiplex flow cytometry (AID 1873;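 active = GFP signal, as percent of the solvent control, above the screen mean plus 3 SD, about 149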). The conditions noted are these: 3 h, at 10 µM, stronger effect = higher value.
Experiment [5] can be described thus: modulators of AGP1-GFP expression in yeast TOR pathway, primary screen, cell-based, multiplex flow cytometry, S. cerevisiae (AID 1887;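 active = GFP signal above the screen-wide mean plus 3 SD, that is over about 124.5% of the solvent control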;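 also: AGP1-GFP fusion strain of S. cerevisiae within a five-strain barcoded multiplex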). The conditions noted are these: 3 h, at 10 µM, stronger effect = higher value.
The nature of experiment [6]: inhibitors of CD8+ T cell-vesicle binding, pilot screen, LFA-1/ICAM-1 modulator project, MLPCN validation set, flow cytometry (AID 2523;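 active = response below a set limit, under 55% cells CD8-positive and vesicle-bound, and CD8 cells' 90th-percentile brightness under 279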;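 as to vesicle binding response: mean PE anti-B7-1 fluorescence of CD8+ cells relative to row control; 100% = QL9-loaded vesicles with DMSO vehicle in the same plate row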). As to conditions: 2C mouse CD8+ T cells, at 7 µM, stronger effect = lower value; double positive events: measured here: CD8+/vesicle+ event percentage.
In experiment [7] the target is Integrin beta-1 (Homo sapiens) + Integrin alpha-4 (Homo sapiens) (UniProt P13612+P05556). Nature of the experiment: inhibition of HUTS-21 binding to VLA-4, pilot screen, VLA-4 allosteric modulator project, U937 cells, HUTS-21 mAb, flow cytometry, validation set (AID 2674;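 active = inhibition above 50%, about 3 SD of the validation set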;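 also: antibody binding induced by the VLA-4 ligand LDV present at three times its Kd; 0% = LDV ligand with antibody and no compound and 100% = antibody without LDV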). As to conditions: HUTS-21 LIBS mAb binding, at 6.7 µM, stronger effect = higher value, binding induced by LDV ligand.

Experiment [8] in a line: superoxide lowering in aged yeast cells, pilot screen, validation compound set (AID 2706;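 active = superoxide response below 65% of plate, a cut near 3 SD across the whole screen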;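 also: yeast exposed to compound for one week at 30 degrees C before staining; 100% = mean of all compound wells on the same plate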). The conditions noted are these: S. cerevisiae aging, superoxide DHE fluorescence; at 10 µM, stronger effect = lower value.
The target of experiment [9] is Beta-adrenergic receptor kinase 1 (Homo sapiens) (UniProt P25098). Nature of the experiment: GRK2 binders displacing RNA aptamer, biochemical, validation, human GRK2, bead flow cytometry (AID 488806;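 active = aptamer binding inhibition above 30%, about 3 SD of noise from non-fluorescent compounds; inactive = inhibition at or below 30%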). The conditions noted are these: bead-bound GRK2, FAM-aptamer displacement, at 10 µM, stronger effect = higher value.
The target in experiment [10] is AP-2 complex subunit beta (Homo sapiens) (UniProt P63010). Kind of experiment: inhibitors of arrestin peptide binding to AP2, pilot screen, biochemical, validation set, GST-AP2 beads, flow cytometry (AID 504541;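 active = inhibition above 54%, about 3 SD of non-fluorescent compounds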;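 also: AP2 carries R879A mutation and is captured from E. coli lysate; bead-bound FITC arrestin peptide fluorescence measuring arrestin peptide binding to AP2; 0% = DMSO wells and 100% = excess unlabeled arrestin peptide control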). The conditions noted are these: FITC arrestin peptide, at 10 µM, stronger effect = higher value, AP2 beta2 appendage fragment, R879A mutant.
A short description of experiment [11]: yeast V-ATPase proton transport modulators, S. cerevisiae, pHLuorin, HTS validation (AID 504600; in the data active = response above about 15%;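 also: plate controls were DMSO for no effect and reference compound for full effect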). The conditions noted are these: S. cerevisiae pHLuorin cytosolic pH, at 10 µM, stronger effect = higher value.
Experiment [12] deals with anti-desmoglein-3 scFv antibody binding to human DSG3. Nature of the experiment: inhibitors of anti-DSG3 scFv binding to DSG3, pilot screen, biochemical, validation compound set, bead-based, flow cytometry (AID 588368;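 active = binding below the plate cutoff, the plate median minus 3 SD, with a reading above zero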;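 also: signal is the median channel fluorescence of bead-bound GFP antibody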). As to conditions: Protein G beads, DSG3-Fc, scFv-GFP binding, at 10 µM, stronger effect = lower value.
The nature of experiment [13]: inhibitors of fungal efflux pumps CDR1, CDR2, MDR1, pilot screen, validation compound set, multiplex, phenotypic (AID 588506).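 Also: Nile Red retained in cells so higher fluorescence means more efflux inhibition; 0 = negative control wells and 1 = enniatin B 25 µM full block.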 As to conditions: S. cerevisiae pump-expressing triplex, Nile Red efflux flow cytometry; at 10 µM; stronger effect = higher value; the pumps come from Candida albicans.
In experiment [14] the target is ATP-binding cassette sub-family B member 6 (Homo sapiens) (UniProt Q9NP58). Nature of the experiment: ABCB6 transporter inhibitors, pilot screen, K562-ABCB6 cells, flow cytometry, validation set (AID 588550;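 active = inhibition above the screen-wide mean plus 3 SD, about 51%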;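 also: 0% = DMSO wells and 100% = benzethonium chloride 70 µM positive control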). The conditions noted are these: K562-ABCB6 porphyrin accumulation, 1 h, at 10 µM, stronger effect = higher value.
The nature of experiment [15]: promoters of myeloid differentiation in arrested cells, primary screen, cell-based, GFP/MAC1 double positive, flow cytometry, validation set (AID 588685;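 active = differentiation response of at least 50%, scaled between solvent and reference control, from cells with both markers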;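 also: compound exposure lasts four days before antibody staining and flow analysis; 0% = DMSO wells and 100% = 5 µM fulvestrant positive control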). As to conditions: ER-HoxA9 marrow cells, stronger effect = higher value, normalized: vehicle 0, fulvestrant 100.

Records with an inconclusive call do not appear. The source made the active and inactive calls.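 The calls were made as follows, unless noted: active = efflux inhibition above 0.42, the validation set average plus 4 SD; inconclusive = no clear call, values can overlap the other calls; inactive = the rest.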

ATP-binding cassette sub-family B member 6 (Homo sapiens), sequence (Q9NP58 whole entry, looked up): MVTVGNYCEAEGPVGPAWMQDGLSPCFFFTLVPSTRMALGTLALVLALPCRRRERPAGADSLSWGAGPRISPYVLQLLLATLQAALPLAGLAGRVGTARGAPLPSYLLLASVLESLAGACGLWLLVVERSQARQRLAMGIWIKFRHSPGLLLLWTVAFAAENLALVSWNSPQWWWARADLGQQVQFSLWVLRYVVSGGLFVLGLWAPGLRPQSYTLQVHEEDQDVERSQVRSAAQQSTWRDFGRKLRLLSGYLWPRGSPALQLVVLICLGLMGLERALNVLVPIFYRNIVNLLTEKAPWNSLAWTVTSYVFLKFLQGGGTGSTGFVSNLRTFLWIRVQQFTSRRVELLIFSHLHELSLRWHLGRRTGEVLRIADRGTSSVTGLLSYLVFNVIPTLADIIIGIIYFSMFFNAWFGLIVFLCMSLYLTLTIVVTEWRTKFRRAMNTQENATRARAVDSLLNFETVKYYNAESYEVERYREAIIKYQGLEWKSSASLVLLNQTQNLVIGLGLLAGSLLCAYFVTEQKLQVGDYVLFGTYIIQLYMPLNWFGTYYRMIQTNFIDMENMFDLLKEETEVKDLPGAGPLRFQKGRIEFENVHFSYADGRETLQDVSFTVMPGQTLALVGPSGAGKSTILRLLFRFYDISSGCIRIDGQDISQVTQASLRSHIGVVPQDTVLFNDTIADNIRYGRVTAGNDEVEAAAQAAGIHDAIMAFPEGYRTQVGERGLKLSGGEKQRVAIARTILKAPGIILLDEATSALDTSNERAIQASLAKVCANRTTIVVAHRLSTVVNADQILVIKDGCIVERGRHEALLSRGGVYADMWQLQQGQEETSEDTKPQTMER
Beta-adrenergic receptor kinase 1 (Homo sapiens), sequence (P25098 whole entry, looked up): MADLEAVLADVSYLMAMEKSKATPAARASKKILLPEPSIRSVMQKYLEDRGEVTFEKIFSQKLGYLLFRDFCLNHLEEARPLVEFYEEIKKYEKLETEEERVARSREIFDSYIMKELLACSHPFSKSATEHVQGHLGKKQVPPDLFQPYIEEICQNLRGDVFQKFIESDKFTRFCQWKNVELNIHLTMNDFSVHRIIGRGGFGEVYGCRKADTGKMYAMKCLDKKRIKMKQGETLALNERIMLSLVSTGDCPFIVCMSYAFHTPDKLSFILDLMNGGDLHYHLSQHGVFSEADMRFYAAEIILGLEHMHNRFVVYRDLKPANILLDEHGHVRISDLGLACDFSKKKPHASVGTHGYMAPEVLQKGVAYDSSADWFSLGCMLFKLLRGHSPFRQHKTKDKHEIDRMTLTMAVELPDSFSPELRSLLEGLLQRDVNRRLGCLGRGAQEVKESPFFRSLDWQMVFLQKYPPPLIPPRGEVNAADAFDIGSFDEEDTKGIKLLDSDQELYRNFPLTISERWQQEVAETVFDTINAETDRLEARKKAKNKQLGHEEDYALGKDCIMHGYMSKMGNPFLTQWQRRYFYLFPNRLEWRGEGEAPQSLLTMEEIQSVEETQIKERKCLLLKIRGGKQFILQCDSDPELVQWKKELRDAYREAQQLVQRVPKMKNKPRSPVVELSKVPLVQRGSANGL
AP-2 complex subunit beta (Homo sapiens), sequence (P63010 whole entry, looked up, the tested form may be a part, one chain of several): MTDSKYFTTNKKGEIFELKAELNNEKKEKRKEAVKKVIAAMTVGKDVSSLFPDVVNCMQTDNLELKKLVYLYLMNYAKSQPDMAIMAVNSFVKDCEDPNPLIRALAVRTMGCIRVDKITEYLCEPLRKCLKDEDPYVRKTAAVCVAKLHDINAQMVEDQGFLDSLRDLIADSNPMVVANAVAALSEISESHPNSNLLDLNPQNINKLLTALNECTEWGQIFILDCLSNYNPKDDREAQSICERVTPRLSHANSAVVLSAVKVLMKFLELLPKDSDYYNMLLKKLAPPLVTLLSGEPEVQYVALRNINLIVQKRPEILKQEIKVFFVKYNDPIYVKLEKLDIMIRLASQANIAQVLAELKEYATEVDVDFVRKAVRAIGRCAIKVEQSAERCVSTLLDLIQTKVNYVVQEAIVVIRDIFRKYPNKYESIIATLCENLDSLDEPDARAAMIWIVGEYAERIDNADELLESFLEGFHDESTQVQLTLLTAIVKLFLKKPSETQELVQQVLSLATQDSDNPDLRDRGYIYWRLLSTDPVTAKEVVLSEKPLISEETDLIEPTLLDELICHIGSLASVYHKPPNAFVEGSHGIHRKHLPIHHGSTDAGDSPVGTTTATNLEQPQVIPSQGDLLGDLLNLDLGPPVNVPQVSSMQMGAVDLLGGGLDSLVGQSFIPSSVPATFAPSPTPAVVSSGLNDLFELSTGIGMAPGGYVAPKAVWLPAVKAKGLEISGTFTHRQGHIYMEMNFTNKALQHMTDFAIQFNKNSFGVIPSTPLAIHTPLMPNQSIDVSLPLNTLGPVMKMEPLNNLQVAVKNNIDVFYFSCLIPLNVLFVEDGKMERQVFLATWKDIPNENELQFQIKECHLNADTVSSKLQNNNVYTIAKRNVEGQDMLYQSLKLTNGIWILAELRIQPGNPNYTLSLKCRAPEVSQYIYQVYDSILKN
Integrin beta-1 (Homo sapiens) + Integrin alpha-4 (Homo sapiens), sequence (P05556 whole entry, looked up): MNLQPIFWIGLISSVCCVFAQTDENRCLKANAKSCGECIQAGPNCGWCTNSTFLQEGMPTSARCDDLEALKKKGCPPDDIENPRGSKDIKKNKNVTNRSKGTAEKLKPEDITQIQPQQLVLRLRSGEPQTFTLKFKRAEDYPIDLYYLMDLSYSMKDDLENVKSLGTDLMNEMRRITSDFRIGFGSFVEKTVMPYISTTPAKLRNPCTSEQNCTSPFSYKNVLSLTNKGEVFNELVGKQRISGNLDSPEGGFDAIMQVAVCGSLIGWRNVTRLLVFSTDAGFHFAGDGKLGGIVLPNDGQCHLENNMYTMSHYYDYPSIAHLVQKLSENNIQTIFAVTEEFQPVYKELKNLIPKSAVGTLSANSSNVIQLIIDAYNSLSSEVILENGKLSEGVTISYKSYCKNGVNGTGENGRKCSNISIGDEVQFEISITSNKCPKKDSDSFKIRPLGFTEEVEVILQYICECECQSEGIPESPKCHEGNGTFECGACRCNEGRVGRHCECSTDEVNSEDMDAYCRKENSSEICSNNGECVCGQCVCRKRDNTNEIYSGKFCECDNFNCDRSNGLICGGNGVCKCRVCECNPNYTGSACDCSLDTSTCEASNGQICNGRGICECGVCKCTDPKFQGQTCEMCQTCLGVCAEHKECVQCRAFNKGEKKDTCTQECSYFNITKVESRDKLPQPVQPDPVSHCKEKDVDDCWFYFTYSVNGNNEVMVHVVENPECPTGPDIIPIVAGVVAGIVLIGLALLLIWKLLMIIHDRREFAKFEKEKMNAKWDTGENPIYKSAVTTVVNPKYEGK
Integrin beta-1 (Homo sapiens) + Integrin alpha-4 (Homo sapiens), sequence (P13612 whole entry, looked up): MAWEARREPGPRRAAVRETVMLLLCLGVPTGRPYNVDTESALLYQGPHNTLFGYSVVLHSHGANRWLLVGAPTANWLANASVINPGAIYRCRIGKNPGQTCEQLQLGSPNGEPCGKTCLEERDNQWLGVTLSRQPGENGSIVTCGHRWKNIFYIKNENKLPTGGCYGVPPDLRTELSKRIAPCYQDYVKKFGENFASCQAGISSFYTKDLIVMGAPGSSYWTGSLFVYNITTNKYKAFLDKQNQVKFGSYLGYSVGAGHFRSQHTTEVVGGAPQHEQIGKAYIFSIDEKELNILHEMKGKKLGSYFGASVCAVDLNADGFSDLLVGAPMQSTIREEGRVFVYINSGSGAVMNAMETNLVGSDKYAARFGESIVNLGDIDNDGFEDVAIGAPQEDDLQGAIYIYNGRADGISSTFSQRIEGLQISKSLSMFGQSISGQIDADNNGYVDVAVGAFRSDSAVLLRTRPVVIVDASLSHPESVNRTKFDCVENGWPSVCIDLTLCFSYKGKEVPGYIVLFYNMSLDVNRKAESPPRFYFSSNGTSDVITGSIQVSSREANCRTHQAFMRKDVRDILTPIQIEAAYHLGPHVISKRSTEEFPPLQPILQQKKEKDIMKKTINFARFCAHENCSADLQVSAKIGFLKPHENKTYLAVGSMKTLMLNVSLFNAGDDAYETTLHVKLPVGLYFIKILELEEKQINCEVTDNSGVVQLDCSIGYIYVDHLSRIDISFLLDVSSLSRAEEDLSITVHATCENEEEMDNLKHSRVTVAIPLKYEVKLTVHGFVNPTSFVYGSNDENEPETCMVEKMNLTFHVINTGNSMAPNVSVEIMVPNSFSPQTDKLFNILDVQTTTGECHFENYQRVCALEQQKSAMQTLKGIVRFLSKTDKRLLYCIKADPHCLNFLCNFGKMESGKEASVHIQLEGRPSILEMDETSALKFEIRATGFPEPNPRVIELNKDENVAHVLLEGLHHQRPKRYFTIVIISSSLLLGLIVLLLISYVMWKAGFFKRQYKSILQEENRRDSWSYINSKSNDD

With `CCS(=O)(=O)CCn1c([N+](=O)[O-])cnc1C`, the percent of DMSO control GFP in experiment [1] was 96.4% (inactive). The GFP response vs DMSO in [2] was 106% (inactive); in experiment [4] it was 94.3% (inactive). Besides, the percent response of DMSO control in [3] was 95.9% (inactive). In experiment [5], the GFP response, % of DMSO was 97.8% (inactive). Also, in [6], the double positive events worked out at 47.3%. For the same compound, the vesicle binding response in [6] was 136% (inactive). Also, the inhibition (in general, the drop in the measured response relative to a control, in per cent) in experiment [7] is 12.8% (inactive); in experiment [10], -4.86% (inactive); in experiment [14], 4% (inactive). For the same compound, the superoxide response (% of plate) in [8] was 108% (inactive). The aptamer binding inhibition in experiment [9] was 8% (inactive). The response in [11] was 5.33% (inactive). Further, the binding (% of control) in experiment [12] is 99.1% (inactive). In addition, in [13], the efflux inhibition (fraction of control) is 0.18 (inactive). The differentiation response in experiment [15] was -5.05% (inactive).

Regarding `COc1cc(=O)n(C)c2ccccc12`, the percent of DMSO control GFP in experiment [1] was 93.5% (inactive). The GFP response vs DMSO is 99.9% (inactive) in [2] and 90.3% (inactive) in experiment [4]. Moreover, the percent response of DMSO control in experiment [3] was 97.9% (inactive). The GFP response, % of DMSO in experiment [5] was 93.7% (inactive). For the same compound, the double positive events in experiment [6] stood at 54.6%. Besides, the vesicle binding response in experiment [6] was 136% (inactive). The inhibition in experiment [7] is 7.22% (inactive); in experiment [10], 28% (inactive); in experiment [14], 3% (inactive). Further, the superoxide response (% of plate) in experiment [8] is 103% (inactive). For the same compound, the aptamer binding inhibition in experiment [9] is 3% (inactive). The response in [11] is 3.71% (inactive). Further, in experiment [12], the binding (% of control) is 96.9% (inactive). Besides, the efflux inhibition (fraction of control) in [13] was 0.33 (inactive). The differentiation response in experiment [15] is -1.82% (inactive).

Take `O=C(O)c1cc(-c2ccc3c(c2)OCO3)nc2ccc(Br)cc12`: the percent of DMSO control GFP in [1] was 100% (inactive). Besides, the GFP response vs DMSO is 97.9% (inactive) in [2] and 127% (inactive) in [4]. Also, in experiment [3], the percent response of DMSO control was 82.2% (inactive). Moreover, the GFP response, % of DMSO in [5] is 88.9% (inactive). Besides, the double positive events in experiment [6] was 67%. The vesicle binding response in experiment [6] was 182% (inactive). Besides, the inhibition in experiment [7] was -7.7% (inactive); in [10], 12% (inactive); in experiment [14], 8% (inactive). The superoxide response (% of plate) in experiment [8] is 108% (inactive). In experiment [9], the aptamer binding inhibition is -3% (inactive). Besides, in experiment [11], the response was -4.89% (inactive). For the same compound, the binding (% of control) in experiment [12] is 105% (inactive). The efflux inhibition (fraction of control) in experiment [13] is 0.18 (inactive). Also, the differentiation response in experiment [15] was 41.8% (inactive).

For the compound `N/C(=N\OS(=O)(=O)c1ccc2ccccc2c1)c1cccnc1`, the percent of DMSO control GFP in experiment [1] was 103% (inactive). Besides, the GFP response vs DMSO in [2] was 104% (inactive); in [4], 99.4% (inactive). Further, the percent response of DMSO control in experiment [3] is 95.9% (inactive). The GFP response, % of DMSO in [5] was 97.5% (inactive). This compound also yielded a double positive events in experiment [6] of 61.4%. The vesicle binding response in experiment [6] is 133% (inactive). Also, the inhibition is 2.56% (inactive) in experiment [7], 45.4% (inactive) in experiment [10] and 6% (inactive) in experiment [14]. Further, the superoxide response (% of plate) in experiment [8] is 96.2% (inactive). For the same compound, the aptamer binding inhibition in experiment [9] was 2% (inactive). Also, the response in experiment [11] was -4.42% (inactive). Besides, the binding (% of control) in experiment [12] was 108% (inactive). Also, the efflux inhibition (fraction of control) in [13] was 0.29 (inactive). In [15], the differentiation response was -13.1% (inactive).

As for `CCCCNc1cc(C(=O)O)cc(S(N)(=O)=O)c1Oc1ccccc1`, the percent of DMSO control GFP in experiment [1] is 102% (inactive). In addition, the figures for the GFP response vs DMSO in experiment [2] and in [4] were 103% (inactive) and 89.3% (inactive), respectively. Also, the percent response of DMSO control in [3] is 97.9% (inactive). The GFP response, % of DMSO in [5] was 102% (inactive). This compound displayed a double positive events in [6] of 52.3%. Moreover, the vesicle binding response in experiment [6] was 179% (inactive). Further, the figures for the inhibition in experiment [7], in [10] and in [14] were 16.6% (inactive), 1.29% (inactive) and 11% (inactive), respectively. Besides, the superoxide response (% of plate) in [8] was 96.1% (inactive). In addition, the aptamer binding inhibition in [9] was 6% (inactive). Also, in experiment [11], the response was 10.1% (inactive). Also, the binding (% of control) in [12] was 99.5% (inactive). The efflux inhibition (fraction of control) in experiment [13] is 0.06 (inactive). Also, in experiment [15], the differentiation response is -9.89% (inactive).
